An excerpt weighted towards active compounds, which were near 3% of everything screened.
Tau FP inhib = qHTS for Inhibitors of Tau Fibril Formation, Fluorescence Polarization. Potency, µM (series often up to 57.7 µM), most hits filed as inhibitors. K18 P301L tau heparin fibrillization, Alexa594 FP, 6 h. 0.39% of 280,000 active. Microtubule-associated protein tau (Homo sapiens), P10636; also: nearly all actives have a fitted effect of over 55% in size
Target sequence (P10636 561-689 P618L limits assumed): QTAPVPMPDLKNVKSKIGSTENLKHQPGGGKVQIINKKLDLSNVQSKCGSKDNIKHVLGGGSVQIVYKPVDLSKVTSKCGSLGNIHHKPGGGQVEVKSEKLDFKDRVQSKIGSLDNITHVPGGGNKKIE
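Recombinant K18 P301L […], labeled with Alexa 594 at 0.24 uM over 15 uM unlabeled; heparin inducer 20 uM final; 37 C, 6 hr; FP endpoint.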
TexasRed fluor = Total Fluorescence Counterscreen for Inhibitors of the Interaction of Thyroid Hormone Receptor and Steroid Receptor Coregulator 2; TRb/SRC2 Texas Red total fluorescence interference; Potency, µM (series often up to 106 µM); 0.29% of 280,000 active; AID 1479, 2009; active = well fitted curve in either direction with a large enough effect; inconclusive = small, poorly fitted or top-dose-only effect
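Flags fluorescent or light-absorbing compounds by total fluorescence, S + 2P, at 555 nm excitation and 632 nm emission. Mixture: 20 nM Texas Red SRC2 peptide, 0.6 uM human TRb LBD, 1 uM T3, 5% DMSO; compound exposure 5 h at ambient temperature.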
TRb-SRC2 inh = qHTS for Inhibitors of the Interaction of Thyroid Hormone Receptor and Steroid Receptor Coregulator 2; Thyroid hormone receptor beta (Homo sapiens), P10828; TRbeta-SRC2 peptide binding, fluorescence polarization; receptor liganded with 1 µM T3; Potency, µM (series often up to 106 µM), most hits filed as inhibitors; 0.065% of 280,000 active; AID 1469, 2008; also: nearly all actives have a fitted effect of over 50% in size
Target sequence (P10828 whole entry, looked up): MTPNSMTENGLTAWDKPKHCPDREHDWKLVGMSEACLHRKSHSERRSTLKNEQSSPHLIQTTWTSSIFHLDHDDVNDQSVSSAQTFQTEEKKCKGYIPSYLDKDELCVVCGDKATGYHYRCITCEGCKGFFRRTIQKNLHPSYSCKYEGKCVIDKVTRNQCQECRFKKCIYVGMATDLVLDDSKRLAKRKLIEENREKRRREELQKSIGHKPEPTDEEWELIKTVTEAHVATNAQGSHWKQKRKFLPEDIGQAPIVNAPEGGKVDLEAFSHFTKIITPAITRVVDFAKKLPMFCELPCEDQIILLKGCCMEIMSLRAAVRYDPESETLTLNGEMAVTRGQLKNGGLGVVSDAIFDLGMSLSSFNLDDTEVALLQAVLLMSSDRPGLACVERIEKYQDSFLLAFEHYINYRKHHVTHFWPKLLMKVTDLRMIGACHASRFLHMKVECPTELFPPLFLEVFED
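Fluorescence polarization of 20 nM Texas Red SRC2 peptide (20-aa NR interaction domain) bound to 0.6 uM human TRb ligand-binding domain, with 1 uM T3, after 5 hr at ambient temperature; inhibition seen as decreased polarization.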
Tau fibril ThT = qHTS for Inhibitors of Tau Fibril Formation, Thioflavin T Binding; Potency, µM (top dose mostly 57.4 µM), hits mostly inhibitors; 2.1% of 270,000 active; recombinant tau K18 P301L, heparin-induced fibrillization, ThT fluorescence; AID 1460, 2008; Microtubule-associated protein tau (Homo sapiens), P10636; also: nearly all actives have a fitted effect of over 55% in size
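ThT emission at 510 nm, taken 1 hr after adding 30 uM dye, quantifies aggregates formed when 20 uM heparin acts on human tau K18 P301L for 6 hr at 37 C.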
Tau fluor cs = Counterscreen qHTS for Inhibitors of Tau Fibril Formation, Fluorescence Polarization; 0.93% of 280,000 active; tau K18 P301L Alexa594 fluorescence, heparin fibrillization; Potency, µM (doses to about 57.7 µM); also: nearly all actives have a fitted effect of over 55% in size
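Human tau K18 P301L (15 uM unlabeled, 0.24 uM Alexa 594-labeled) in 100 mM sodium acetate pH 7 with 20 uM heparin, 6 hr at 37 C. ThT 30 uM added, 1 hr ambient; Alexa 594 FP and total fluorescence read at 555/632 nm.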
Each line names hits and unclear results; the compound was inactive in the other large screens; [ ] = remark or other dose. Unless noted, calls follow the shape of the dose curve; as a rule, active = well fitted curve in the direction sought with a large enough effect; inconclusive = small, poorly fitted or top-dose-only effect, or another doubt; inactive = no such curve, though single readings can be large; an effect the other way counts as inactive or inconclusive.

COc1ccc(Nc2ncc(C(=O)Nc3cccc(Cl)c3)c3ccccc23)cc1	Tau fibril ThT inconclusive, Tau fluor cs 8.9µM[quencher]
O=C(O)[C@H](O)[C@@H](O)[C@H](O)[C@H](O)CO	none (no result: Tau FP inhib, Tau fibril ThT, Tau fluor cs)
COc1cc(NC(=O)c2cc(-c3cccc(OC)c3)n[nH]2)cc(OC)c1	Tau FP inhib inconclusive, Tau fibril ThT inconclusive, Tau fluor cs inconclusive
CCc1ccc(NC(=O)C(C)n2nnc3sc(-c4ccccc4)cc3c2=O)cc1 (stereo unspecified)	Tau FP inhib inconclusive, Tau fibril ThT 28µM
CNc1ccc(C(=O)c2ccccc2C(=O)O)cc1[N+](=O)[O-]	none
CNc1ccc(/C=C/C(=O)c2cccc3ccccc23)cc1[N+](=O)[O-]	Tau fibril ThT 6.31µM
CC(C)N(Cc1ccccc1)C(=O)Cn1ncc2c3ccccc3n(Cc3ccccc3)c2c1=O	none
O=C1c2ccc(O)c(O)c2C(=O)c2c(O)ccc(O)c21	Tau FP inhib 13µM, TexasRed fluor 45µM[fluorescent], TRb-SRC2 inh 25µM, Tau fibril ThT 1.4µM, Tau fluor cs 2.5µM[quencher]
Cc1cccc2[nH]c3c(N4CC=C(c5ccc(F)cc5)CC4)ncnc3c12	Tau FP inhib inconclusive, Tau fibril ThT inconclusive, Tau fluor cs 14µM[quencher]
CCc1ccc[n+](-c2[nH]c(=O)sc2/C=N/NC([S-])=Nc2ccccc2)c1	Tau FP inhib inconclusive, Tau fibril ThT 25µM
Cc1cccc(CNC(=O)C(=O)Nc2ccccc2C)c1	none
COc1ccc(C(=O)/C=C/c2ccc(F)cc2)c(OC(=O)c2ccc([N+](=O)[O-])cc2)c1	Tau fibril ThT 10µM, Tau fluor cs 13µM[quencher]
CCCCC#Cc1nc(NC)c2ncn([C@@H]3O[C@@H](CO)[C@H](O)[C@H]3O)c2n1	none
CCCCOCC(C)O (stereo unspecified)	none (no result: Tau FP inhib, Tau fibril ThT, Tau fluor cs)
CC(=O)N(/N=C1\Sc2ccccc2C1=O)c1ccccc1C	Tau fibril ThT 11µM
N#CC1=C2SCN(c3ccccc3)CN2C(=O)CC1c1cccs1 (stereo unspecified)	Tau FP inhib inconclusive, TexasRed fluor inconclusive, Tau fibril ThT 25µM
O=C1/C(=C/c2ccc(O)cc2)SC(=S)N1CC1CCCO1 (stereo unspecified)	Tau FP inhib inconclusive, Tau fibril ThT 10µM, Tau fluor cs 13µM[quencher]
Cc1nc2cc(-c3ccsc3-n3c(C)ccc3C)[nH]n2c(=O)c1Cl	Tau FP inhib inconclusive, TexasRed fluor 45µM[quencher], Tau fibril ThT 14µM, Tau fluor cs inconclusive
Nc1n[nH]c(N)c1N=Nc1ccc(Cl)cc1	Tau fibril ThT inconclusive
C/C(N)=C(/C#N)C(=O)CSc1nc2cc(Cl)ccc2s1	Tau FP inhib inconclusive, Tau fibril ThT inconclusive, Tau fluor cs inconclusive
Cc1cc(C)c(C(CC(=O)c2cccs2)C(C#N)C#N)c(C)c1 (stereo unspecified)	Tau fibril ThT 25µM
COc1ccc(-c2cc(=O)n(-c3ccc([N+](=O)[O-])cc3)[nH]2)cc1	Tau fibril ThT 11.2µM, Tau fluor cs inconclusive
CC(=O)Nc1sc(N/N=C\c2ccccc2Cl)nc1-c1cccs1	none
CCOC(=O)c1c(NC(=O)c2cc(=O)c3cc(C)cc(C)c3o2)sc(C)c1C	TexasRed fluor inconclusive
CC(=O)C1=C(c2ccccc2)N(C(C)=O)n2c(C)nnc2S1	Tau FP inhib inconclusive, Tau fibril ThT 11.2µM
Cc1cc2cc(CNS(=O)(=O)c3ccccc3)ccc2n1C	TexasRed fluor 50µM[fluorescent], TRb-SRC2 inh 45µM, Tau fibril ThT inconclusive
COC(=O)C/C=C\[C@@H](C)[C@@H](/C=N\OC[C@@H](C)[C@H](OCc1ccccc1)C(C)C)NS(=O)(=O)c1ccc(C)cc1	none
CCOC(=O)c1c(C)[nH]c(CCC(=O)NCc2cccc(OC)c2)c1C	none
Cc1cc([N+](=O)[O-])nn1CCCC(=O)Nc1cc(Oc2ccc(F)cc2)cc([N+](=O)[O-])c1	none
C/C(=N\NC(=O)c1cc(-c2cccnc2)nc2ccccc12)c1ccc(O)cc1O	Tau fibril ThT 7.94µM, Tau fluor cs inconclusive
COC(=O)CC1Oc2ccc(C)cc2-n2cc(-c3ccc(C)cc3)nc21 (stereo unspecified)	Tau FP inhib inconclusive, Tau fibril ThT inconclusive, Tau fluor cs inconclusive
CCc1nn2c(=O)cc(COC(=O)COc3ccc(OC)cc3)nc2s1	none
Cc1ccc(C(=O)c2ccc(C)cc2)cc1	none
COc1ccc(NC(=O)c2ccc3c(=O)n4nc(Nc5cccc(Cl)c5C)sc4nc3c2)cc1	none
COc1ccc(OC)c(NS(=O)(=O)c2ccc3[nH]c4c(c3c2)CCCCC4)c1	Tau fluor cs 11µM[quencher]
COc1ccc2c(c1)CCc1c(C(=O)Nc3c(C)nn(Cc4c(Cl)cccc4Cl)c3C)noc1-2	TexasRed fluor 0.079µM[quencher], Tau fibril ThT inconclusive, Tau fluor cs inconclusive
Cc1ccc(C(=O)Nc2cccc([N+](=O)[O-])c2)cc1S(=O)(=O)Nc1ccc(NC(=O)c2ccccc2)cc1	Tau FP inhib inconclusive, Tau fluor cs 4.47µM[quencher]
COc1cc(OC)cc(-c2nc3n(n2)C(c2ccccc2F)C(C(=O)Nc2cccnc2)=C(C)N3)c1 (stereo unspecified)	Tau fluor cs inconclusive
COc1ccc(S(=O)(=O)NCc2ccc3c(c2)cc(C)n3C)cc1	TexasRed fluor inconclusive
CCN(CC)CCNc1cc(C)nc2c1C(=O)C(=O)C=C2N1CCCCC1	Tau FP inhib inconclusive, Tau fibril ThT 8.91µM
CCCS(=O)(=O)c1ncc(Cl)c(C(=O)N(Cc2ccccc2)Cc2ccco2)n1	TexasRed fluor inconclusive, Tau fibril ThT inconclusive
Cc1cc(C)n(-c2nc(C)c(C)c(=O)n2CC(=O)Nc2ccc(OC(F)(F)F)cc2)n1	none
CN1CCN(C2=C(Cl)C(=O)N(c3cccc(Cl)c3)C2=O)CC1	Tau FP inhib inconclusive, Tau fibril ThT 22µM, Tau fluor cs inconclusive
